HP1b binding inh – HTS for Inhibitors of HP1-beta Chromodomain Interactions with Methylated Histone Tails. AlphaScreen HP1-beta / biotin-H3K9me3 peptide binding. 390,000 tested, 0.56% active. Chromobox protein homolog 1 (Homo sapiens), P83916. Potency, µM (top dose mostly 114 µM), for the others: top-dose activity change, negative = inhibition, most hits filed as inhibitors; further: potency means the concentration at half of the fitted maximal effect; nearly all actives have a fitted effect of over 70% in size
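HP1-beta protein (50 nM final) preincubated 30 min at room temperature with biotinylated H3(1-18)K9me3 peptide (50 nM) in PBS pH 7.4, 0.01% Tween-20, then compound added for 30 min. AlphaScreen streptavidin donor/nickel chelate acceptor beads (10 ug/mL final), 30 min dark, luminescence read.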
BAZ2B inh – qHTS Assay for Inhibitors of BAZ2B | Bromodomain adjacent to zinc finger domain protein 2B (Homo sapiens), Q9UIF8 | AlphaScreen BAZ2B-H3K14Ac peptide displacement | Potency, µM (doses to about 114 µM), for inactives: at the highest dose activity change, negative = inhibition, actives largely listed as inhibitors | 360,000 tested, 4.4% active | AID 504333, 2011; further: potency means the concentration at half of the fitted maximal effect; on the % scale 0 is the no-effect control and ±100 the full control effect; nearly all actives have a fitted effect of over 60% in size
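Protein-peptide AlphaScreen: BAZ2B 50 nM, b-H3K14Ac 50 nM, 1x PBS pH 7.4 + 0.01% Tween-20. Preincubation 30 min RT; cpd 30 min RT (top 110 uM); beads 20 min RT, light-protected.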
CtBP-E1A inh – qHTS Assay for Inhibitors of the CtBP/E1A Interaction; AlphaScreen GST-E1A/His-CtBP binding, 1536-well; active compounds read low; activity change, % (test concentration not listed); 340,000 tested, 0.49% active; in the data active means activity change below about -65%; inconclusive means mostly about -30% to -63%; further: on the % scale 0 is the no-effect control and ±100 the full control effect
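AlphaScreen with 125 nM GST-E1A and 125 nM His-CtBP (5X stocks) in Tris pH 8.0, 300 mM NaCl, BSA, Tween 20, TCEP. Compounds preincubated 2 h at 37 deg C, then glutathione donor/nickel acceptor beads added for 1 h at 37 deg C in dark.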
JMJD2A Tudor – qHTS Assay for Inhibitors of JMJD2A-Tudor Domain; AlphaScreen JMJD2A-Tudor / H3K4me3 peptide binding; Potency, µM (top dose mostly 114 µM), for the others: top-dose activity change, negative = inhibition, most hits filed as inhibitors; 390,000 tested, 4.4% active; AID 504339, 2011; further: potency means the concentration at half of the fitted maximal effect; on the % scale 0 is the no-effect control and ±100 the full control effect; nearly all actives have a fitted effect of over 50% in size
Six1-Eya2 blk – qHTS Assay for Inhibitors of the Six1/Eya2 Interaction; Homeobox protein SIX1 (Homo sapiens) + Protein phosphatase EYA2 (Homo sapiens), …; AlphaScreen GST-Six1/His-Eya2 binding, biochemical; active compounds read low; activity change, % (no concentration beside the values); 360,000 tested, 0.56% active; in the data active means activity change below about -65%; inconclusive means mostly about -30% to -63%; further: on the % scale 0 is the no-effect control and ±100 the full control effect
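AlphaScreen luminescence read after one hour at 37 °C in darkness. Pin-transferred compounds met GST-Six1 and His-Eya2 protein (5X stock 250 nM/500 nM) plus glutathione donor and Ni-chelate acceptor beads (5X, 50 ug/mL).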
G9a inh – qHTS Assay for Inhibitors of Histone Lysine Methyltransferase G9a. G9a H3K9 monomethylation, AlphaScreen, 2 h. Histone-lysine N-methyltransferase EHMT2 (Homo sapiens), Q96KQ7. 350,000 tested, 8.8% active. Potency, µM (series often up to 102 µM), inactives show at the top dose activity, negative = inhibition, most hits filed as inhibitors. AID 504332, 2011; further: potency means the concentration at half of the fitted maximal effect; on the % scale 0 is the no-effect control and ±100 the full control effect; nearly all actives have a fitted effect of over 75% in size
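Signal arises when biotinylated H3K9 peptide, once monomethylated, bridges streptavidin donor and antibody-captured acceptor beads. Enzyme at 20 nM was preincubated 15 min with test compounds; peptide 500 nM and SAM 20 uM then reacted for 2 h.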
Active calls of the source: *; ? = inconclusive; . = no result shown; [ ] = dose if it differs, or a comment. Compounds with a hit are over-represented: about 10% of the library has one in this group of screens. Unless noted, the call rests on the fitted dose curve; in most records, active means well fitted inhibition curve with a large enough effect; inconclusive means small, poorly fitted or top-dose-only effect; inactive means no such curve, though single readings can be large or run the other way.

SMILES | HP1b binding inh | BAZ2B inh | CtBP-E1A inh | JMJD2A Tudor | Six1-Eya2 blk | G9a inh
O=C(COC(=O)CC1CC2CCC1C2)Nc1ccccc1[N+](=O)[O-] (stereo not drawn) | ? | . | -4 | 50µM* | ? | .
COc1ccc(OCC(=O)Nc2ccc(C(=O)OCc3cc(=O)n4nc(C)sc4n3)cc2)cc1 | -2% | -5% | . | -2% | . | 4%[12.7 µM]
CC1CCCN(CCOc2cccc(Oc3ccccc3)c2)C1 (stereo not drawn) | ? | 56µM* | 7 | 22µM* | -14 | 8.9µM*
Nc1ccc(-c2nc3ccc(C(=O)O)cc3s2)cc1 | 31% | 2% | -11 | 0% | -11 | 40µM*
Cc1cc(Br)ccc1OCCCCNCCO | ? | ? | 4 | 3.2µM* | 5 | .
O=[N+]([O-])c1ccc(O)c(NC(=S)Nc2ccccc2)c1 | ? | -38% | -5 | ? | -14 | 4.5µM*
CCOc1ccccc1NC(=O)CN1CCCCCC1 | -13% | 50µM* | 2 | 3.2µM* | -15 | .
COc1cc2c(cc1OC)CN(C(=O)c1oc3ccccc3c1C)CC2 | -18% | ? | -8 | -32% | -1 | 7%
O=[N+]([O-])c1ccc(/C=[N+](\[O-])[C@@H]2CCCC[C@@H]2/[N+]([O-])=C/c2ccc([N+](=O)[O-])o2)o1 | -10% | 2.5µM* | 4 | -35% | 4 | 50µM*
CCC12CN3CC(CC)(CN(C1)C3c1cccc(OC)c1O)C2=O (stereo not drawn) | 25% | -16% | . | -11% | . | 9%[59 µM]
O=[N+]([O-])c1ccc(Cl)c2cccnc12 | 14% | -3% | -2 | -16% | -11 | 11%
Cc1ccc(NC(=O)N2CC3CCCN3c3ccccc32)cc1C (stereo not drawn) | ? | 25µM* | . | 50µM* | . | 10µM*
CCOc1ccc(CCNC(=O)CCCc2nnc3n(CC)c(=O)c4sccc4n23)cc1OCC | 36% | 7% | . | 3% | . | 12%[59 µM]
O=C1N/C(=N\S(=O)(=O)Cc2ccccc2)S/C1=C/c1cc([N+](=O)[O-])ccc1O | 13% | -32% | . | -27% | -12 | 40µM*
COc1ccc(S(=O)(=O)N2CCC(C(=O)N[C@@H](C)C(=O)NC3CCCC3)CC2)cc1 | 3% | 3% | 3 | 22µM* | 2 | .
Oc1c(CN2CCCC(C(F)(F)F)C2)cc(Cl)c2ccccc12 (stereo not drawn) | -2% | -29% | 2 | -24% | -4 | 40µM*
CSc1ccccc1C(=O)Nc1ccc(C)cc1C | 8% | -15% | -2 | -3% | 14 | ?
CCCCc1nn2c(=O)cc(COC(=O)c3cccc(NC(=O)CCc4ccccc4)c3)nc2s1 | 35% | -2% | . | 4% | . | 5%[12.7 µM]
CCOCCCn1c(=S)[nH]c2cc(C(=O)NCCOC)ccc2c1=O | 43% | ? | 8 | 40µM* | -1 | ?
O=C(CCN1CCN(C(=O)c2ccccc2)CC1)c1ccc(Br)cc1 | 32% | -5% | 3 | -15% | 7 | 32µM*
O=C(O)C(Cc1ccnc2ccccc12)=NO | 25% | . | 7 | 3.2µM* | -2 | .
O=C(O)CCC(=O)OC[C@@H](NC(=O)C(Cl)Cl)C(O)c1ccc([N+](=O)[O-])cc1 (stereo partly drawn) | . | . | . | . | . | -32%[2.33 µM]
CCOC(=O)c1ccc(NC(=O)CN2C(=O)COc3ccc(Cl)cc32)cc1 | 13% | -8% | . | -10% | . | 8%[59 µM]
Cc1noc(Cn2c(=O)c3ccccc3n(CC(=O)Nc3ccc(F)cc3F)c2=O)n1 | 35% | -12% | . | 2% | . | -8%[59 µM]
Cc1nc(-c2ccc(NS(=O)(=O)c3ccccc3)cc2)cs1 | 13% | -8% | . | -6% | -4 | -31%

Assay outcomes from PubChem BioAssay.
